According to PubChem BioAssay (NCI):
Compounds without any hit were thinned out: in the full panel of roughly 83,000, 20% have a hit.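 Testing used 96-well plates and a 48-hour single-concentration exposure. Example: -40 means 40% of the starting cells died.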 Calls of active or inactive are those of the source. Rule for the calls: active = growth percent below 10; inactive = the rest.

Tests used:
Assay in all cases: NCI-60 one-dose screen, 48 h (100 = growth as untreated, 0 = no growth, -100 = all killed)
Conditions in all cases: 10 µM unless noted
[1] = test system: NCI-H23 lung
[2] = test system: NCI-H226 lung
[3] = test system: NCI-H322M lung
[4] = test system: HOP-62 NSCLC
[5] = test system: NCI-H460 lung
[6] = test system: NCI-H522 lung
[7] = test system: A549/ATCC NSCLC
[8] = test system: 786-0 renal
[9] = test system: COLO 205 colon
[10] = test system: DU-145 prostate
[11] = test system: K-562 leukemia
[12] = test system: MALME-3M melanoma
[13] = test system: MDA-MB-231 breast
[14] = test system: RXF 393 renal
[15] = test system: SF-268 CNS
[16] = test system: SF-295 CNS
[17] = test system: SF-539 CNS
[18] = test system: UACC-257 melanoma
[19] = test system: M14 melanoma
[20] = test system: HOP-92 NSCLC

Measured: growth

NC(CCC(=O)NC(CS)C(=O)NCC(=O)O)C(=O)O (stereo unspecified)
inactive: [1] 108% | [2] 101% | [3] 126% | [4] 103% | [5] 106% | [6] 98.3% | [7] 94.2% | [8] 109% | [9] 104% | [10] 112% | [11] 84.2% | [12] 122% | [13] 117% | [15] 103% | [16] 104% | [17] 105% | [18] 101% | [19] 108%
active: [14] -24.6%

O=[N+]([O-])c1ccc(Sc2nc(Cl)nc(NC3CCCC3)n2)cc1
active: [1] -70.2% [100 µM] | [2] -44.4% [100 µM] | [3] -92.2% [100 µM] | [4] -78.9% [100 µM] | [5] -51.1% [100 µM] | [20] -74.7% [100 µM] | [8] -83.5% [100 µM] | [9] -61.5% [100 µM] | [10] -100% [100 µM] | [11] -32.1% [100 µM] | [12] -80.9% [100 µM] | [13] -90.3% [100 µM] | [14] -75.4% [100 µM] | [15] -93% [100 µM] | [16] -93.9% [100 µM] | [19] -94.6% [100 µM]

Cc1nn(-c2ccccc2)c2nc3c(nc12)C1=NCCN1C(c1ccc(Cl)cc1)N3 (stereo unspecified)
inactive: [1] 92.8% | [2] 86.2% | [3] 77.4% | [4] 87.7% | [5] 82.9% | [20] 30.2% | [7] 88.9% | [8] 76.6% | [10] 89.9% | [13] 66.8% | [14] 70% | [15] 84.9% | [16] 94.6% | [17] 95.1%
active: [9] -82.9% | [11] 5.26% | [12] 7.76%

O=C(CCCN1CCC(O)(c2ccc(Br)cc2)CC1)c1ccc(F)cc1
active: [18] -21.9%
inactive: [1] 68.3% | [2] 99.5% | [3] 81.8% | [4] 64.3% | [5] 76.8% | [20] 98.9% | [7] 73.5% | [8] 69% | [12] 86.8% | [13] 40.7% | [14] 49.8% | [15] 83.4% | [16] 54.7% | [17] 77.8% | [19] 18.6%

ClCCn1cnc2c(SCc3ccccc3Cl)ncnc21
inactive: [1] 53.1% | [2] 57% | [3] 40.4% | [4] 64% | [20] 62.3% | [7] 40.1% | [8] 33% | [9] 41.7% | [10] 25.4% | [11] 13% | [12] 43% | [13] 66.5% | [15] 31.3% | [17] 30.9% | [18] 58.7%
active: [5] 2.49% | [16] 8.93%

O=C(N/N=C/c1ccc([N+](=O)[O-])o1)c1ccc(O)cc1
inactive: [1] 41.5% | [2] 89.7% | [3] 65.6% | [4] 30.3% | [5] 18.8% | [20] 103% | [7] 36.9% | [8] 63.4% | [13] 57.9% | [14] 82.5% | [15] 12.6% | [16] 49.8% | [18] 17.1%
active: [12] -34.9% | [17] 8.11% | [19] 4.75%

O=C1c2cccc3cccc(c23)C(=O)N1CCCCCCCCCCN1C(=O)c2cccc3cccc(c23)C1=O
inactive: [1] 112% | [2] 96.4% | [3] 111% | [4] 104% | [5] 102% | [20] 108% | [8] 109% | [9] 119% | [10] 123% | [11] 103% | [12] 113% | [13] 108% | [14] 96.6% | [15] 100% | [16] 95.3% | [17] 102% | [19] 119%

O=C1OC(/C=C/c2ccccc2)=NC/1=C/c1ccccc1[N+](=O)[O-]
inactive: [1] 106% | [2] 93.3% | [3] 84.6% | [4] 91.4% | [5] 103% | [20] 81.2% | [8] 97.6% | [9] 98% | [10] 105% | [11] 106% | [12] 96.9% | [13] 99% | [14] 116% | [15] 99.7% | [16] 97.4% | [17] 89.8% | [19] 99.6%

C=C1C[C@@]2(C)C(CC[C@]3(C)C2CC=C2C4CC(C)(C)C[C@@H](OC(=O)/C(C)=C\C)[C@]4(C(=O)O)CC[C@]23C)C(C)(C)C1=O (stereo partly specified)
inactive: [3] 46.7% | [4] 25.9% | [10] 10.3% | [12] 36.5% | [13] 22.7% | [15] 50.4% | [16] 59.8% | [18] 17.1%
active: [1] -45.6% | [2] -72.8% | [5] -37.2% | [6] -6.98% | [7] -2.25% | [8] -77.9% | [9] -11.2% | [11] 1.39% | [14] -75.6% | [17] -19.8% | [19] -14.2%

O=P(O)(O)C(O)(Cc1cccnc1)P(=O)(O)O
inactive: [1] 93.1% | [2] 111% | [3] 107% | [4] 94.3% | [5] 111% | [20] 114% | [7] 98.8% | [8] 108% | [12] 113% | [13] 94.1% | [14] 101% | [15] 104% | [16] 111% | [17] 101% | [18] 99.4% | [19] 99.6%

CCOC(=O)C(CCCCC(NC(C)=O)(C(=O)OCC)C(=O)OCC)(NC(C)=O)C(=O)OCC
inactive: [1] 103% | [2] 105% | [3] 105% | [4] 102% | [5] 103% | [20] 94.9% | [8] 99.4% | [9] 107% | [10] 113% | [11] 108% | [12] 108% | [13] 111% | [14] 102% | [15] 100% | [16] 99.3% | [17] 109% | [19] 105%

C=C(COC(C)=O)[C@H]1CC/C(C)=C/CC/C(C)=C/CC[C@@]2(C)O[C@H]2C1
inactive: [1] 106% | [2] 108% | [3] 102% | [4] 107% | [5] 106% | [6] 95.3% | [7] 105% | [8] 96% | [9] 148% | [10] 109% | [11] 100% | [12] 93.5% | [13] 107% | [14] 112% | [15] 97.2% | [16] 110% | [17] 114% | [18] 100% | [19] 106%

FC(F)(F)c1cc(-c2nnc3n2N=C(Cl)CS3)cc(C(F)(F)F)c1
inactive: [1] 93% | [2] 99.8% | [3] 111% | [4] 98.5% | [5] 107% | [20] 102% | [8] 93.5% | [10] 112% | [11] 83.4% | [12] 99% | [13] 112% | [15] 115% | [17] 109% | [19] 84.6%

Cc1cc2nc(CN)[nH]c2cc1C
inactive: [1] 103% | [2] 105% | [3] 107% | [4] 98.9% | [5] 103% | [20] 84% | [8] 97.4% | [9] 104% | [10] 106% | [11] 102% | [12] 104% | [13] 117% | [14] 107% | [15] 106% | [16] 98.1% | [17] 106% | [19] 99.9%

COc1ccc(-c2cc(-c3cc4ccccc4oc3=O)n(-c3ccccc3)n2)cc1
inactive: [1] 79.3% | [2] 75.7% | [3] 78.1% | [4] 55.4% | [5] 95.3% | [20] 67% | [9] 66.3% | [10] 84% | [11] 81.8% | [12] 69.5% | [13] 60.1% | [15] 71.1% | [16] 94.7% | [17] 33.8% | [19] 89%
active: [8] -31.5%

COc1ccc(-c2ccc(-c3ccc(C(=N)N)s3)s2)cc1
active: [1] -70.3% | [2] -50.9% | [3] -93.4% | [4] -81.6% | [5] -64.2% | [20] -64.2% | [8] -64.4% | [9] -89.2% | [10] -95.5% | [11] -21.5% | [12] -61.4% | [13] -79.9% | [14] -57.5% | [15] -61.3% | [16] -77.6% | [17] -75.5% | [19] -55.1%

O=C(CC(=O)c1ccccc1F)Nc1ccc([N+](=O)[O-])cc1
inactive: [1] 105% | [2] 86.2% | [3] 91.5% | [4] 114% | [5] 104% | [20] 79.6% | [8] 101% | [10] 119% | [11] 91.9% | [12] 93.6% | [13] 103% | [14] 103% | [15] 105% | [16] 98% | [17] 93.2% | [19] 100%
